Compounds with a hit are over-represented: about 3.8% of the library has one in this group of screens.
ATXN viability = cell viability loss in ATXN counter-screen. hit rate 0.49% among 400,000. S2 cells (HEK-293 line with an ATXN2-luciferase reporter) viability, CellTiter-Fluor protease fluorescence, 24 h. Potency, µM (top dose mostly 56.7 µM), usual class: cytotoxic; further: nearly all actives have a fitted effect of over 40% in size
TGFb SMAD3 inh = inhibitors of TGF-b signaling. HepG2 CAGA-GFP TGF-b/SMAD3 reporter, GFP fluorescence, 18 h; TGF-beta stimulated, 500 pg/mL final. AID 588855. hit rate 1.2% among 410,000. Potency, µM (top dose mostly 46.1 µM), inactives show top-dose activity, negative = inhibition, most hits filed as inhibitors; further: on the % scale 0 is the no-effect control and ±100 the full control effect; nearly all actives have a fitted effect of over 65% in size
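Per well, imaged GFP fluorescence of HEPG2 CAGA-GFP cells gives the signal; cells get compound, then TGF-beta (500 pg/mL final), 18 h at 37 degrees C; %Activity versus -TGF-beta and +DMSO controls.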
A549 tox-1 = kills or reduces viability of A549 cells in Nrf2 counter-screen; A549 ARE-Fluc cells, CellTiter-Fluor viability, 18-24 h; Potency, µM (highest dose often 46 µM), inactives show at the top dose activity change, negative = cytotoxicity, actives largely listed as inhibitors; hit rate 0.16% among 390,000; AID 504648; further: on the % scale 0 is the no-effect control and ±100 the full control effect
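A549 ARE_Fluc cells in 5% FBS OPTI-MEM were exposed to compounds in concentration-response for 18-24 h at 37 deg C. Viability was read by CellTiter-Fluor fluorescence (Ex 405/Em 525) after 30 min, before the luciferase read.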
ATXN2 expr inh = ATXN2 expression inhibition | hit rate 0.72% among 360,000 | HEK-293 ATXN2-luciferase reporter, luminescence, 24 h | Potency, µM (titrated, usually from 57 µM), for inactives: top-dose activity change, negative = inhibition, hits mostly inhibitors | AID 1745845; further: on the % scale 0 is the no-effect control and ±100 the full control effect; nearly all actives have a fitted effect of over 55% in size
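qHTS (up to 57 uM final) was run with 24 h compound exposure of reporter cells at 37 °C. Each well was multiplexed: SteadyGlo luminescence measured ATXN2-luciferase expression after a fluorogenic Gly-Phe-AFC viability readout (25 uM final).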
HepG2 tox = HepG2 cytotoxicity, counter-screen for TGF-b inhibitors. HepG2 CAGA-GFP viability, ATP luminescence, 18 h. hit rate 0.76% among 410,000. AID 588856. Potency, µM (highest dose often 46.1 µM), inactives show at the highest dose activity change, negative = cytotoxicity, usual class: cytotoxic
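CellTiter-Glo luminescence gave cytotoxicity after 18 hours at 37 degrees C. The cells were HepG2 CAGA-GFP in 1% FBS DMEM, stimulated with 500 pg/mL TGF-beta after compound addition. %Activity was normalised to no-cell wells (complete cell-killing) and DMSO (no toxicity), and curves were fitted and classified.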
Nrf2 inh = Nrf2 pathway inhibition; A549 ARE-Fluc reporter, luciferase luminescence, 18-24 h; Potency, µM (series often up to 46 µM), without a hit: top-dose activity change, negative = inhibition, most hits filed as inhibitors; hit rate 2.1% among 360,000; further: on the % scale 0 is the no-effect control and ±100 the full control effect; nearly all actives have a fitted effect of over 60% in size
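Concentration-response testing used A549 ARE_Fluc cells at 5000 cells/well. Following an 18-24 h compound incubation, viability was read by fluorescence (Ex 405/Em 525) and luciferase output by luminescence.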
FLuc enzyme inh = counter-screen for Nrf2 inhibitors: firefly luciferase enzyme inhibition; shares compounds with Nrf2 inh; purified firefly luciferase, luminescence inhibition; Potency, µM (highest dose often 57.5 µM), for inactives: at the top dose activity change, negative = inhibition, usual class: inhibitors; hit rate 4% among 1,400; AID 720522; further: on the % scale 0 is the no-effect control and ±100 the full control effect; nearly all actives have a fitted effect of over 65% in size
Target sequence (P08659 whole entry, looked up): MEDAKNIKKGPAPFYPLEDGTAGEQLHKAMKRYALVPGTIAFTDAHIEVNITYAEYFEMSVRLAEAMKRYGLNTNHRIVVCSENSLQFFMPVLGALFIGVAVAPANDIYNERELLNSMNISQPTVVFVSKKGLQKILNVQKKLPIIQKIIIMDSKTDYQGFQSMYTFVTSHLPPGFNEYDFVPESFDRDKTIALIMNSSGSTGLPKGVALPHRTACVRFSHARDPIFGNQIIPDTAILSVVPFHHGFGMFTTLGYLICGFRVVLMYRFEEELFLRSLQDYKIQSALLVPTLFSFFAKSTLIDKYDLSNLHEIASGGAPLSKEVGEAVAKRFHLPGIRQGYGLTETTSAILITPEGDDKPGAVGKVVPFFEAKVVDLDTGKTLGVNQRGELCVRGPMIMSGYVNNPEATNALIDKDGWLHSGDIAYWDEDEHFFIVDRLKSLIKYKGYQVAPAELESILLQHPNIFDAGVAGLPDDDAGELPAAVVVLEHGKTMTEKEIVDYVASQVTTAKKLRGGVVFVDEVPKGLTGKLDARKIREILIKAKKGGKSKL
A549 tox-2 = counter-screen for Nrf2 inhibitors: cytotoxicity in A549 ARE cells. Potency, µM (titrated, usually from 46.1 µM), without a hit: at the top dose activity change, negative = cytotoxicity, actives largely listed as inhibitors. hit rate 2% among 1,400. A549 ARE-Fluc cells, cytotoxicity counterscreen. shares compounds with Nrf2 inh;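 further: cells exposed to compounds for 18 to 24 hours; on the % scale 0 is the no-effect control and ±100 the full control effect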
ARE-Fluc inh = reduces Nrf2 ARE reporter signal in A549 cells. shares compounds with Nrf2 inh. A549 ARE-firefly luciferase reporter, luminescence. Potency, µM (series often up to 46.1 µM), without a hit: top-dose activity change, negative = inhibition, most hits filed as inhibitors. hit rate 74% among 1,400; further: on the % scale 0 is the no-effect control and ±100 the full control effect; nearly all actives have a fitted effect of over 65% in size
* marks the source's active call; other numbers are inactive results; i = inactive; ? = inconclusive; nt = not tested or not shown; [ ] = dose if it differs, or a comment. The call rests on the fitted dose curve; in most records, active means well fitted curve in the direction sought with a large enough effect; inconclusive means small, poorly fitted or top-dose-only effect, or another doubt; inactive means no such curve, though single readings can be large; an effect the other way counts as inactive or inconclusive. Potency means the concentration at half of the fitted maximal effect.

SMILES	ATXN viability	TGFb SMAD3 inh	A549 tox-1	ATXN2 expr inh	HepG2 tox	Nrf2 inh	FLuc enzyme inh	A549 tox-2	ARE-Fluc inh
CCOC(=O)N1CCC(Nc2ncnc3c2cnn3-c2ccc(C)cc2C)CC1	i	?	-16%	?	-36%	8.2µM*	1%	-2%	13µM*
COc1ccc(C(=O)N/N=C/c2ccc(OC(=O)c3ccccc3)cc2)cc1	i	0%	2%	14%	-16%	9%	nt	nt	nt
Cc1ccc2c(c1)N(C(=O)N1CCC(C(=O)NCc3ccccc3C)CC1)CC(C)O2 (centres undefined)	nt	?	2%	nt	-17%	11%	nt	nt	nt
CCCN1CNc2c(c(=O)[nH]c(=S)n2CCc2ccc(OC)cc2)C1	nt	nt	5%	nt	nt	4%	nt	nt	nt
CCN(CC)C(=O)Cn1c(=O)n(CC2CCC(C(=O)NC)CC2)c(=O)c2sccc21 (centres undefined)	i	24%	3%	-1%	10%	?	nt	nt	nt
COc1ccc2c(c1)N(C)/C(=C/c1cccc[n+]1C)S2	?	-17%	16µM*	?	-37%	3.3µM*	-1%	?	4.1µM*
COc1ccc(-n2c(-c3ccccc3)c[n+]3c2CCC3)cc1	?	5%	-12%	?	-2%	9.2µM*	1%	-12%	6.5µM*
COc1ccc(C)cc1N1CC(C(=O)Nc2ccccc2C(=O)NC2CC2)CC1=O (centres undefined)	i	18%	1%	nt	-7%	3%	nt	nt	nt
CC[n+]1ccccc1/C=C1\Sc2ccc(C)cc2N1C	?	?	?	4µM*	-64%	6.5µM*	1%	-28%	2.9µM*
CCOc1cc(C(=O)N2CC(=O)Nc3ccc(F)cc3C2c2ccccc2)cc(OCC)c1OCC (centres undefined)	i	23%	8%	9%	-9%	-16%[9.27 µM]	nt	nt	nt
Cc1ccccc1N1CCN(S(=O)(=O)c2nnc(NC(=O)c3ccc(C(C)C)cc3)s2)CC1	i	-8%	-2%	18%	-20%	?	nt	nt	nt
CCC(=O)Nc1sc2c(c1C#N)CCC2	i	15%	3%	-13%	-66%	10%	nt	nt	nt
Cc1ccc(O)c(NC(=O)c2cccc(S(=O)(=O)N3CCCCC3)c2)c1	i	33%	14%	5%	-6%	nt	nt	nt	nt
CC[N+](CC)(CC)c1ccc(/C=C/c2ccc3ccccc3n2)cc1	nt	6.3µM*	nt	nt	10µM*	nt	24µM*	9.2µM*	2.1µM*
O=C1CN(S(=O)(=O)c2cc(Br)ccc2Br)CCN1	i	-7%	-1%	-1%	-6%	-4%	nt	nt	nt
COc1ccc(N=C2NN=C(c3ccc4c(c3)OCCO4)CS2)cc1	i	?	-8%	6%	13%	-27%	nt	nt	nt
CN1/C(=C/c2cccc[n+]2C)Sc2ccccc21	i	?	12µM*	?	-37%	0.82µM*	-1%	?	2.1µM*
COC(=O)c1ccccc1-c1c2ccc(=N)cc-2oc2cc(N)ccc12	nt	-97%	-11%	?	-27%	1.2µM*	3%	-6%	8.2µM*
